Test results as given in PubChem BioAssay AID488977 (Johns Hopkins Ion Channel Center, 2010).
Among all 310,000 compounds or so, about 1,500 (0.48%) were called active.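 The calls were made as follows: active = initial fluorescence not abnormally high and integrated response B-score, plate-corrected, over 3 SD above library mean; inactive = the rest.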 The list comes from a sample in which actives are over-represented; it also holds similar structures and randomly drawn compounds.

These molecules were tested against High affinity choline transporter 1 (Homo sapiens) (UniProt Q9GZV3) (assay: CHT positive allosteric modulators, primary screen, cell-based, membrane potential dye, choline EC20 (AID 488977)). Settings: CHT-expressing cells, at 10 µM, LV-AA mutant CHT in HEK293 cells; hits give high values.
Chain of High affinity choline transporter 1 (Homo sapiens) (Q9GZV3 whole entry, looked up): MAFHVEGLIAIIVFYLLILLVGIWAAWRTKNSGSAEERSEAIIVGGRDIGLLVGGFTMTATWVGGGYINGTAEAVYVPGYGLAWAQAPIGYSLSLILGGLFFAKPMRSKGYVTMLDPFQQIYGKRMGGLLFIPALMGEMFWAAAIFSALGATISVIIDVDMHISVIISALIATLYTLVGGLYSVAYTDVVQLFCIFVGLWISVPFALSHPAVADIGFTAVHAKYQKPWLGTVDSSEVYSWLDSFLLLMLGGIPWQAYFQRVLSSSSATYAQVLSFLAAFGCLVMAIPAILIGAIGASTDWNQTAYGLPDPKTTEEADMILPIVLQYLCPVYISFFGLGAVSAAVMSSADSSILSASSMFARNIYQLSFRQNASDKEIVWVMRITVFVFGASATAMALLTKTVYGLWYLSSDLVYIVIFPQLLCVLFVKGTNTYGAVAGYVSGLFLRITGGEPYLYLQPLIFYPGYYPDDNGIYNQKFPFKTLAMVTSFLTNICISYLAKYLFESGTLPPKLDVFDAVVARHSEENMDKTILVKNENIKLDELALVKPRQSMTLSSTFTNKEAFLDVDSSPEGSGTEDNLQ

SMILES	B-score
Cc1cc(=O)oc2ccc(OCC(=O)O)cc12	inactive
Cc1cccc(N(Cc2ccccc2)C(=O)c2ccccc2F)c1	inactive
COc1cc(OC)c(NC(=O)c2ccc(Br)o2)cc1Cl	inactive
O=C1CCCCC1Sc1ccc(Cl)cc1[N+](=O)[O-] (stereo not given)	inactive
COC(=O)c1cc2nc(-c3ccccc3)cc(C(F)(F)F)n2n1	inactive
Cc1ccccc1C(=O)NCC(c1ccco1)N1CCc2ccccc21 (stereo not given)	7.63 (active)
CCC1Nc2ncnc(N3CCN(c4ccccc4)CC3)c2N(Cc2ccc(Cl)cc2)C1=O (stereo not given)	inactive
COc1ccc(Nc2nnc(C)c3ccccc23)cc1	inactive
COc1ccc(C2CC(c3ccc([N+](=O)[O-])cc3)=NN2C(C)=O)cc1 (stereo not given)	inactive
Cc1onc(-c2ccccc2Cl)c1C(=O)OCc1nnc(-c2ccccc2)o1	inactive
COC(=O)c1sc(C(F)(F)F)c(-c2ccccc2)c1S(=O)(=O)N(C)C	9.76 (active)
CSc1ccc(/C=N\NC(=O)CC(=O)NC(C)C)cc1	inactive
Nc1ccccc1SC(C[N+](=O)[O-])c1ccccc1 (stereo not given)	inactive
Cc1ccc(Cn2cc(C(=O)NN)c(=O)c3ccc(F)cc32)cc1	inactive
Cn1c(=NC(=O)c2cnccn2)sc2ccccc21	7.8 (active)
CCCC(=O)Nc1ccc(Cl)c(NC(=O)c2ccc(Br)o2)c1	inactive
CCCCn1c(N)c(N(CCC(C)C)C(=O)c2ccc([N+](=O)[O-])o2)c(=O)[nH]c1=O	inactive
COc1cccc(CNC(=O)C(=O)NCCC2CCCCN2S(=O)(=O)c2ccc(C)cc2)c1 (stereo not given)	inactive
Cc1cc(=O)oc2c(C)c(OC(C)C(=O)NC3CCN(Cc4ccccc4)CC3)ccc12 (stereo not given)	6.43 (active)
Nc1nc(SCC(=O)NCCN2CCOCC2)nc2sc3c(c12)CCC3	inactive
